PubChem BioAssay AID588354 (The Scripps Research Institute Molecular Screening Center, 2011)
Among all 360,000 compounds or so, about 430 (0.12%) were called active.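 Rule for the calls: active = inhibition above the campaign mean plus 3 SD, with each screening campaign given its own cutoff (cut at about 60% in these data); inactive = the rest.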 This excerpt belongs to a sample that is enriched for actives.

target: Nuclear receptor coactivator 1 (Homo sapiens) (UniProt Q15788); assay: SRC1 coactivator transcriptional activity inhibitors, primary screen, cell-based, luminescence (AID 588354); conditions: HEK293 GAL4-SRC1 luciferase reporter, at 3.6 µM, stronger effect = higher value;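 note: 0% = DMSO treated cells and 100% = gossypol at 36 µM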
Sequence (Q15788 whole entry, looked up, the tested form may be a part): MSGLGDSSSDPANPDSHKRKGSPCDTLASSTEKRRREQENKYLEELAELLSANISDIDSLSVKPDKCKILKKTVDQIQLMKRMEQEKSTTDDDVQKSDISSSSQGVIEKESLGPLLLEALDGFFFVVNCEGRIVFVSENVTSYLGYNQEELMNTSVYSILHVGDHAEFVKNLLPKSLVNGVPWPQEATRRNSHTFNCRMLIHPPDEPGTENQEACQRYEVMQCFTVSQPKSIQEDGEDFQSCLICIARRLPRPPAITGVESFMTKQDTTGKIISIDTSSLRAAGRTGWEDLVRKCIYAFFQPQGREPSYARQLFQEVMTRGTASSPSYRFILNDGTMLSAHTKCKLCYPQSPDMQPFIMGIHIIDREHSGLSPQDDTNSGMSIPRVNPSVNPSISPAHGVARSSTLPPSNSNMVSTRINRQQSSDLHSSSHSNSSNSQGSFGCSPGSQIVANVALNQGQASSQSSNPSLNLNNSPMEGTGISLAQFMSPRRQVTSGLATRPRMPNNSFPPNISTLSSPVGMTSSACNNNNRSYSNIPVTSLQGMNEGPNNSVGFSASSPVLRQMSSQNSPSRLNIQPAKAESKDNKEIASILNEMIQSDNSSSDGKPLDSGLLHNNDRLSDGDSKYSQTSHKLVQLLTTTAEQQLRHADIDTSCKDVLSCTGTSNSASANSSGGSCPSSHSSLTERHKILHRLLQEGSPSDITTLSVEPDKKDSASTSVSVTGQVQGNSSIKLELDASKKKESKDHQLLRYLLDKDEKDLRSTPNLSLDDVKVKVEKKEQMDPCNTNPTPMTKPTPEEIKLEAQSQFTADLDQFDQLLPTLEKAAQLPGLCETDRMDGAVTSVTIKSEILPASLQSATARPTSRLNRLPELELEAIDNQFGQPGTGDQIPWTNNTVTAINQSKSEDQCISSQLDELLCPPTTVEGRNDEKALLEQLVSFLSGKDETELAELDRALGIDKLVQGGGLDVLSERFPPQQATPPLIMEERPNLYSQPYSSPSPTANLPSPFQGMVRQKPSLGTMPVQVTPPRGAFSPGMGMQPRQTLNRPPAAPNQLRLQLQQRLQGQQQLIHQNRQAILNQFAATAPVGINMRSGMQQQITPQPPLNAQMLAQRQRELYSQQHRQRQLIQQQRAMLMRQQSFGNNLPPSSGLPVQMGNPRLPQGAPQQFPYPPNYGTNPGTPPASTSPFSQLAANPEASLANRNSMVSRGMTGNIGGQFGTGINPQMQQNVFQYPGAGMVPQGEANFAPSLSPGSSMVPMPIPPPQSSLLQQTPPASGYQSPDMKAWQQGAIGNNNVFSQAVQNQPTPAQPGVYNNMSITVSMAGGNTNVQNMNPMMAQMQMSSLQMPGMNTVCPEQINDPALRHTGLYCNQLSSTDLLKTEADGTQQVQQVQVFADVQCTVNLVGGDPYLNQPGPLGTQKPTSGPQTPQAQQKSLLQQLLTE

inhibition, inactive:
COc1cccc(/C=C(/CC(=O)Nc2ccc(N3CCOCC3)cc2)c2nc3ccccc3s2)c1 -38.5%
CCn1nc(C)c(CNC(=O)C2CCC(=O)N(Cc3cccc(F)c3)C2)c1C (configuration not stated) -37.5%
Cc1ccc(C)c(OCc2cc(C(=O)N3CCN(c4cnccn4)CC3)no2)c1 -12.1%
COC(=O)c1ccc(NC(=O)CSc2nncc3ccc(OC)c(OC)c23)cc1 -23.3%
O=C(c1cccc(-n2cccc2)c1)N1CCN(S(=O)(=O)c2ccc(F)cc2)CC1 -2.17%
CSc1ncccc1C(=O)Nc1cccc(S(=O)(=O)N2CCOCC2)c1 -16.1%
COc1ccc(S(=O)(=O)N2CCN(C(=O)N(C)C)C2C)cc1 (configuration not stated) -47.2%
CCOP1(=O)C=C(C(C)(C)C)OC1c1ccc(F)cc1 (configuration not stated) -6.16%
CC(C)C[C@H](NC(=O)C1CCC(CNC(=O)[C@@H]2CCCN2C(=O)OC(C)(C)C)CC1)C(=O)O (some centres not stated) 16%
CCCCNS(=O)(=O)c1ccc2nc(SCC(=O)Nc3cc(C)cc(C)c3)[nH]c2c1 12%
Cc1cc(C)c2c(c1)c(C)cc1nnc(SCC(=O)NCc3ccco3)n12 -10.2%
O=C(NC1CCCC1)C(c1ccc(N2CCOCC2)cc1)N(C(=O)c1ccco1)c1ccccc1F (configuration not stated) 5.48%
CCN(CC(=O)Nc1ccc2c(c1)OCCO2)Cc1cc(=O)oc2cc(C)c(C)cc12 1.42%
O=C(c1ccc[nH]c1=S)N1CCN(S(=O)(=O)c2ccc(Br)cc2Cl)CC1 -3.09%
CCSc1sc(CC)cc1C=O -14.9%
CCN(CC)S(=O)(=O)c1ccc(N2CCN(C)CC2)c(NC(=O)Nc2ccccc2F)c1 -0.49%
CC(C)(C)c1ccccc1NC(=O)CN1C(=O)NC2(CCCC2)C1=O -13.8%
O=C(N/N=C/c1ccccc1O)/C(=C/c1ccccc1)CCO 30.9%
CN(CCOc1ccc(Br)cc1)CC(=O)Nc1cccc(S(=O)(=O)NC2=NCCC2)c1 -16.8%
CCc1ccnc(NS(=O)(=O)c2ccc3c(c2)OCCO3)c1 -6.15%
COC(=O)c1ccc(N2CCOCC2)c(NC(=O)c2ccc(Br)o2)c1 3.93%
COc1cc(CN2CCNC(=O)C2CC(=O)NCCc2ncccc2C)cc(OC)c1 (configuration not stated) 14.8%
CC(C)(C)NC(=O)C(c1ccco1)N(Cc1ccc2c(c1)OCO2)C(=O)Cn1nnc2ccccc21 (configuration not stated) 11.9%
CC1CC(NC(=S)N(C)C)CC(C)(C)C1 (configuration not stated) 0.06%
FC(F)(F)c1nc(-c2ccccc2)ncc1-c1nnnn1-c1ccccc1 2.72%
CN(C)c1ccc(CSc2ccccc2)cc1 -41.4%
N#CCCN(C(=O)Nc1ccc(Cl)c(Cl)c1)C1CCCCC1 4.76%
CCn1c(C(C)C)n[nH]c1=S -20.3%
O=C(O)c1n[nH]nc1-c1ccccc1 10.2%
C[C@@H]1C[C@@H]2O[C@H]2/C=C\C=C\C(=O)Cc2c(Cl)c(O)cc(O)c2C(=O)O1 53.8%
COc1ccc(OC)c(Nc2nc3ccccc3n3cnnc23)c1 1.7%
Nc1cc2c(cc1Br)-c1ccc(F)cc1C2=O -13.1%
Clc1ccc(Cn2ncc3c(NCc4cccnc4)ncnc32)cc1 -4.66%
Cc1cc(NCc2cccnc2)no1 25.1%
CN1CCN(C(=O)C(=O)c2cn(CC(=O)N3CCCC3)c3ccccc23)CC1 -22.3%
CCc1ccc(C(=O)N2CCN(S(=O)(=O)c3sc(C(=O)O)c(C)c3C(=O)O)CC2)cc1 -9.2%
CCC(C)c1ccccc1NC(=O)CN(C)CC(=O)Nc1ccccc1SC (configuration not stated) 3.11%
CCc1ccc(CN(C)C(=O)C2CCC(=O)N(Cc3cccc(OC)c3)C2)nc1 (configuration not stated) 5.84%
CC(C)CCNC(=O)C(C)N(C(=O)Cn1nnc(-c2ccc(F)cc2)n1)C1CCCC1 (configuration not stated) 5.49%
COc1ccc(NC(=O)CN(C)C(=O)CNC(=O)C2CCCCC2)cc1 6.97%
C=CCn1c(SCc2cc(C(=O)OC)c(C)o2)nnc1-c1ccncc1 -8.14%
Cc1cc(C)cc(NC(=O)CSCc2cnn(-c3ccccc3)c2-n2cccc2)c1 0.69%
CN(Cc1ccc(CNC[C@H]2O[C@@H](n3cnc4c(N)ncnc43)[C@H](O)[C@@H]2O)o1)S(C)(=O)=O -4.89%
CC(OC(=O)c1ccc(-n2cnnn2)cc1)C(=O)NCc1ccccc1 (configuration not stated) -1.03%
CC(=O)c1cccc(NC(=O)N2CCCC2C(=O)NCCC(C)C)c1 (configuration not stated) -16%
CCN(Cc1ccccc1)C(=O)CSc1nc(C)cc2c1C(=O)OC2 -20%
C=CCOc1cccc(C2NC(=O)c3ccccc3O2)c1 (configuration not stated) 3.13%
COc1cc(OC)cc(-c2cc3ccc(F)cc3cn2)c1 -60%
COc1ccc(C2=Nn3c(nnc3-c3ccccc3OC)SC2)cc1OC1CCCC1 -15.9%
CCN(CC)CCCNC(=O)c1c(O)c2cc(F)cc3c2n(c1=O)C(C)CC3 (configuration not stated) -12.1%
CC1(C(=O)O)CCC(C(=O)Nc2ccc(Cl)c(Cl)c2)C1(C)C (configuration not stated) 1.51%
COCOc1cc(O)c(C(=O)/C=C/c2ccc(OCOC)c(OCOC)c2)c(OCOC)c1 -3.45%
CCCCOC(=O)NCN1C(=O)C2C3C=CC(C3)C2C1=O (configuration not stated) 1%
CC(=O)c1ccc(N2CCN(C(=O)CCNC(=O)Cn3ccc4ccccc4c3=O)CC2)cc1 3.75%
COCC1CCCN(Cc2nc(-c3ccc4c(c3)OCO4)no2)C1 (configuration not stated) -70.5%
CCCc1noc2c1/C(=N\O)CCC2 7.65%
Cc1cc2c(cc1C)N(Cc1ccccc1)C1=NCCCN12 21.9%
O=C(O)C1CCCN1C1=NS(=O)(=O)c2ccccc21 (configuration not stated) 12.2%
O=C(Cc1ccccn1)c1ccc(O)cc1O -0.25%
CCOC(=O)N1CCC(O)(c2cc(C)c(C)cc2C)CC1 -15.8%
CC1=C(C(=O)N(C)C)C(c2ccccc2OC(F)F)NC(=O)N1 (configuration not stated) 4.69%
CC(=O)Nc1ccc(C(=O)Nc2cc(S(=O)(=O)N3CCOCC3)ccc2N2CCOCC2)cc1 -2.37%
O=C(Nc1cccc2c1CCCC2)C1CCN(C(=O)NC2CCCCC2)CC1 3.24%
c1cnc(NC2C3CC4CC(C3)CC2C4)nc1 (configuration not stated) -13.6%
COc1ccc([C@H]2[C@H](C(C)=O)N3N=Cc4ccccc4C3C23C(=O)OC(C)(C)OC3=O)cc1 (some centres not stated) -26.2%
COc1ccc(CNC(=O)COC(=O)c2sccc2C)cc1OC 2.6%
CCOc1ccc(-n2cnnn2)cc1S(=O)(=O)N1CCC(C)CC1C (configuration not stated) 4.05%
CCC(C)C(=O)Nc1cc([N+](=O)[O-])ccc1Cl (configuration not stated) -3.1%
CCOc1ccc(CNC(=O)C2CC(=O)N(C3CCCC3)C2)cc1OC (configuration not stated) -4.04%
N#CC1(NC(=O)COC(=O)CSc2ccc(F)cc2)CCCCC1 20.2%
S=C(Cc1ccc(Cl)cc1)N1CCOCC1 -5.3%
CN(Cc1cccs1)C(=O)CN1C(=O)c2ccccc2S1(=O)=O -19.1%
O=C(CC1Nc2ccccc2NC1=O)Nc1ccccc1 (configuration not stated) -51.2%
Clc1ccc2nc(CSc3ccccc3)cn2c1 -91.3%
COCCn1c(N)c(NCc2ccccc2)c(=O)[nH]c1=O -11.5%
CN(C)/C=C(/C(=O)c1ccccc1Cl)S(C)(=O)=O -22.7%
COCCn1nnnc1CN1CCC(NC(=O)Nc2cccc(OC)c2)CC1 0.56%
CCOC(=O)NC(=O)CSc1nnc(SCCC(=O)O)s1 -8.78%
CCCCc1nc2c(=O)[nH]c3ccccc3c2o1 -5.89%
C[C@@H](C(=O)N1CCNCC1)n1cc(CCC(=O)O)nn1 3.05%
O=C(Nc1cc(-c2ccccc2)nn1-c1ccccc1F)c1ccc([N+](=O)[O-])cc1 -16.9%
C=CCN1C=C(C(=O)c2ccccc2)C(=O)CC1 -2.55%
CCOc1ccccc1-n1c(SCC(=O)NCc2ccco2)nnc1-c1ccncc1 5.79%
O=C(COC(=O)C1CCN(S(=O)(=O)c2ccc3c(c2)OCCO3)CC1)Nc1ccccc1OC(F)F 6.03%
CCN(CC)C(=O)C1=C(C)N(Cc2ccccc2)C(=O)C(CC(=O)NC(c2ccccc2)c2ccccc2)C1 (configuration not stated) -24.8%
CCOC(=O)c1cc(C(=O)Nc2ccc(S(=O)(=O)Nc3ccc(OC)cc3)cc2)nn1C 7.15%
CSCCC(NC(=O)c1ccc(Cl)cc1Cl)C(=O)NNC(=O)c1csc(N2CCOCC2)n1 (configuration not stated) -17%
CCN(CC)C(=O)[C@H]1C[C@H](CC(=O)NCC23CC4CC(CC(C4)C2)C3)C(=O)N2CCc3c([nH]c4cc(CCC(=O)N(C)C)ccc34)[C@]12C 4.03%
Nc1c(N(CCCO)C(=O)C2CCCC2)c(=O)[nH]c(=O)n1Cc1ccccc1 -4.42%
O=C(NCCN1CCOCC1)c1cc(Sc2cccc(Cl)c2)nc2ccccc12 -5.48%
COc1ccc(-c2c(C#N)cnc(C)c2C)c(O)c1OC -0.11%
CCOc1cc(/C=N/NC(=O)c2c(C)nc3ccc(Cl)cn23)ccc1O 0.11%
COc1ccc(CN2CCC(c3nc4ccc(Cl)cc4[nH]3)CC2)cc1 2.53%

inhibition, active:
c1ccc2cc3c(NCCN4CCOCC4)ccnc3cc2c1 61.6%
O=C(CN1C(=O)c2ccccc2S1(=O)=O)N1CCc2ccccc21 73%
CN(c1ccc2nc3ccccc3c(=O)n2n1)C1CCCCC1 71.9%
OCCCNc1nccc(-c2cc(Nc3cccc(Cl)c3)ncn2)n1 73.6%
COc1ccc(Nc2ncnc3ccc(Br)cc23)c(OC)c1 81.9%
CC1(C)CC(N2CCN(C(c3ccccc3)c3ccccc3)CC2)=CC(=[N+]2CCCCC2)C1 77%
O=C(NC(Nc1nc2ccc([N+](=O)[O-])cc2s1)(C(F)(F)F)C(F)(F)F)c1ccccc1 68.3%
COC(=O)Cc1[nH]n(-c2nc3ccccc3s2)c(=O)c1C(C)=Nc1ccc(OC)cc1 81.3%
Brc1ccc2ncnc(NCc3cccnc3)c2c1 66.1%
